Beta apoptosis = inhibitors of cytokine-induced beta cell apoptosis, primary screen, luminescence. AID 435005, 2010. protection from apoptosis, % (no concentration beside the values). INS-1E cytokine-induced death, ATP luminescence, 48 h; percent of positive-control rescue, neutral wells zero. 300,000 tested, 0.8% active;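 active = Every replicate reaches about 75%, or at least half do and their mean reaches it too, limit read from the data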;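 note: 0% = cytokine-treated negative control wells and 100% = positive control rescue; higher means more ATP so stronger rescue from cytokine killing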
697 NFkB inh = inhibitors of PMA/ionomycin-induced NF-kB reporter, 697 cells, primary screen, B-cell NF-kB inhibitor project, cell-based, luminescence, uHTS | 697 B-cell NF-kB luciferase reporter, 16 h | inhibition, % at 4 µM | AID 435022, 2010 | 330,000 tested, 0.33% active; in the data active = inhibition above about 35%
Gli-Sufu block = Gli-Sufu pathway antagonists, primary screen, luciferase luminescence, Sufu-KO-LIGHT cells, uHTS | inhibition, % at 5 µM | 340,000 tested, 0.74% active | Sufu-KO-LIGHT fibroblasts, Gli luciferase reporter luminescence;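 active = inhibition above about 55%, limit read from the data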;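 note: 0% = DMSO-treated cells and 100% = wells with medium but no cells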
Jurkat NFkB inh = inhibitors of induced NF-kB luciferase reporter, primary screen, TCR NF-kB activation inhibitor project, cell-based, luminescence, uHTS; Jurkat, PMA/ionomycin-induced NF-kB luciferase reporter; inhibition, % at 4 µM; 330,000 tested, 0.53% active; in the data active = inhibition above about 50%
Mdm2-MdmX inh = inhibitors of human Mdm2-MdmX association, primary screen, cell-based, luminescence, split luciferase, SaOS-2, uHTS. Protein Mdm4 (Homo sapiens) + E3 ubiquitin-protein ligase Mdm2 (Homo sapiens), …. SaOS-2 split-luciferase Mdm2/MdmX complementation. inhibition, % at 8 µM. 330,000 tested, 3% active. AID 485346, 2010;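 active = inhibition of at least 50% at 8 µM in the primary screen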
Target sequence (O15151 whole entry, looked up): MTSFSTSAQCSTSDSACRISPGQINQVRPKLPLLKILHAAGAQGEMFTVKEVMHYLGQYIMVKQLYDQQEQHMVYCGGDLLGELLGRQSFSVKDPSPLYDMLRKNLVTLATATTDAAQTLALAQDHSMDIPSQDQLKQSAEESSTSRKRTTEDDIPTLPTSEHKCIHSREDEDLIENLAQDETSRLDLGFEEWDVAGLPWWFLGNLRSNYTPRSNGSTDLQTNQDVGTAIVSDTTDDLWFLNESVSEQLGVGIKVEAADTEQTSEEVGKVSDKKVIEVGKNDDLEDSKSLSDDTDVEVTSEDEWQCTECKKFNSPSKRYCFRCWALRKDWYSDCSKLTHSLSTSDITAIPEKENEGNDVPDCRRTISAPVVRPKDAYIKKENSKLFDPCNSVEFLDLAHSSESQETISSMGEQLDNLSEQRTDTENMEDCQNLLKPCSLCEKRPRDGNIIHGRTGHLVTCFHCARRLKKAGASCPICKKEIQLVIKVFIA
Target sequence (Q00987 whole entry, looked up): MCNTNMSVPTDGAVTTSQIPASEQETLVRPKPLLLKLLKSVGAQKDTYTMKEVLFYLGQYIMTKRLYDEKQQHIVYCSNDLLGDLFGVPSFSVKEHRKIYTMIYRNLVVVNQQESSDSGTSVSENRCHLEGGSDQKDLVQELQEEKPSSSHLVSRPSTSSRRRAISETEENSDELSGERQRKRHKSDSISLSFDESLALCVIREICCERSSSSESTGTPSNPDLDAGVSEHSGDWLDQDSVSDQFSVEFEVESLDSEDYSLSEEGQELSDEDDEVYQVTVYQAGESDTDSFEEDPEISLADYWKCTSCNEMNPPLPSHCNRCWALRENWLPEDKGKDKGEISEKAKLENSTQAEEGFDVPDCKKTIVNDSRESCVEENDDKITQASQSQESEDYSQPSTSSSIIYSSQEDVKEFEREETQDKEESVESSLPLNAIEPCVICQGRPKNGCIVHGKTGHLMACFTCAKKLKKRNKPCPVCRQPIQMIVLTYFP
697 NFkB conf = PMA/ionomycin-induced NF-kB reporter inhibitors, 697 retest, confirmation, B-cell NF-kB inhibitor project, cell-based, luminescence, single concentration. shares compounds with 697 NFkB inh. 697 B-cell NF-kB luciferase, 16 h. inhibition, % at 4 µM. 2,000 tested, 35% active. AID 449746, 2010; in the data active = inhibition mostly above about 28%, no sharp cut-off; inactive = mostly below about 22%
Mdm2-MdmX conf = Mdm2-MdmX complex disruptors, retested hits, confirmation, luminescence, single concentration; shares compounds with Mdm2-MdmX inh; Mdm2-MdmX binding, luminescent assay; 10,000 tested, 55% active; AID 489028, 2010; inhibition, % at 8 µM; in the data active = inhibition above about 40%
FLuc counter = full-length luciferase signal inhibition, confirmation, counter-screen for Mdm2/MdmX interaction inhibitor project, cell-based, single concentration, SaOS-2; shares compounds with Mdm2-MdmX inh; 6,200 tested, 77% active; SaOS-2 full-length luciferase counterscreen, luminescence; inhibition, % at 8 µM;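 active = mean inhibition at 8 µM reaching about 37%, which flags the compound as non-specific, limit read from the data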;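 note: p53-null SaOS-2 cells with luciferase driven by a doxycycline-inducible promoter; compound on cells about two nights before reading with doxycycline added after day one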
Numbers without * were called inactive. An excerpt weighted towards active compounds, which were near 4% of everything screened.

How did Cc1ccc2c(c1)c1c(c(=O)n(-c3ccccc3C)c(=O)n1CC(=O)NCC1CCCO1)n2C (configuration not stated) do in these assays?
Beta apoptosis: -3; 697 NFkB inh: -6; Gli-Sufu block: -12; Jurkat NFkB inh: 15; Mdm2-MdmX inh: 10

What do the screens show for `CCN1C(=O)c2cccc3c(S(=O)(=O)N4CCC(C)CC4)ccc1c23`?
Beta apoptosis: -9; 697 NFkB inh: 41*; Gli-Sufu block: 36; Jurkat NFkB inh: -19; Mdm2-MdmX inh: 83*; 697 NFkB conf: 46*; Mdm2-MdmX conf: 42*; FLuc counter: 83*

How did Cc1csc(SCC(=O)c2cc(C)n(Cc3cccs3)c2C)n1 do in these assays?
Beta apoptosis: 14; 697 NFkB inh: -346; Gli-Sufu block: 13; Jurkat NFkB inh: -51; Mdm2-MdmX inh: 66*; 697 NFkB conf: -161; Mdm2-MdmX conf: 79*; FLuc counter: 107*

Results for N#Cc1ccc(/C=N/NC(=O)c2cccc(S(=O)(=O)N3CCOCC3)c2)cc1 ?
697 NFkB inh: -1; Gli-Sufu block: -8; Jurkat NFkB inh: 11; Mdm2-MdmX inh: 17

Results for CCOC(=O)c1c(N)sc(C(=O)Nc2ccc3c(c2)OCO3)c1C ?
Beta apoptosis: 12; 697 NFkB inh: -258; Gli-Sufu block: -111; Jurkat NFkB inh: -90; Mdm2-MdmX inh: 0; 697 NFkB conf: -265

Results for COc1ccc(C(=O)N/N=C/c2cc(Br)ccc2O)cc1OC ?
Beta apoptosis: 104*; 697 NFkB inh: 37*; Gli-Sufu block: 19; Jurkat NFkB inh: 33; Mdm2-MdmX inh: 67*; 697 NFkB conf: 15; Mdm2-MdmX conf: 64*; FLuc counter: 30

What do the screens show for `Cc1cccc(NC(=O)c2cc3n(n2)C(C(F)(F)F)CC(c2ccc4c(c2)OCO4)N3)c1` (configuration not stated)?
697 NFkB inh: 36*; Gli-Sufu block: -1; Jurkat NFkB inh: 17; Mdm2-MdmX inh: 51*; 697 NFkB conf: 3; Mdm2-MdmX conf: 75*; FLuc counter: 47*

How did CO/N=C/c1cc([N+](=O)[O-])ccc1Sc1ccc(C)cc1 do in these assays?
Beta apoptosis: 9; 697 NFkB inh: 7; Gli-Sufu block: 2; Jurkat NFkB inh: 6; Mdm2-MdmX inh: -6

What do the screens show for `CC(OC(=O)c1ccc(Cl)c(S(=O)(=O)Nc2ccc(F)cc2)c1)C(=O)NC(N)=O` (configuration not stated)?
Beta apoptosis: 0; 697 NFkB inh: 4; Gli-Sufu block: 1; Jurkat NFkB inh: 0; Mdm2-MdmX inh: -10

How did Cc1ccccc1CS(=O)(=O)c1ccc(C(=O)N2CCOCC2)cc1[N+](=O)[O-] do in these assays?
Beta apoptosis: -35; 697 NFkB inh: 28; Gli-Sufu block: 5; Jurkat NFkB inh: 17; Mdm2-MdmX inh: 38

How did COc1ccc(/C=C2\SC(=S)N(CCCC(=O)Nc3ccc(O)cc3)C2=O)cc1 do in these assays?
Beta apoptosis: 2; 697 NFkB inh: 69*; Gli-Sufu block: 39; Jurkat NFkB inh: -5; Mdm2-MdmX inh: 76*; 697 NFkB conf: 75*; Mdm2-MdmX conf: 66*; FLuc counter: 54*

Results for CC(C)C(=O)Nc1ccc(S(=O)(=O)N2CCC(c3nc4ccccc4[nH]3)CC2)cc1 ?
Beta apoptosis: 13; 697 NFkB inh: 5; Gli-Sufu block: 17; Jurkat NFkB inh: 0; Mdm2-MdmX inh: 14

Results for O=Nc1c(-c2c(O)[nH]c3cc(Br)ccc23)[nH]c2ccccc12 ?
Beta apoptosis: 10; 697 NFkB inh: -321; Gli-Sufu block: -54; Jurkat NFkB inh: 39; Mdm2-MdmX inh: 99*; 697 NFkB conf: -349; Mdm2-MdmX conf: 31

Results for Cc1nc(SC(C)C(=O)NCC2CCCO2)c2cc(-c3ccccc3)sc2n1 (configuration not stated) ?
Beta apoptosis: 1; 697 NFkB inh: inactive; Gli-Sufu block: -17; Jurkat NFkB inh: -67; Mdm2-MdmX inh: 97*; 697 NFkB conf: inactive; Mdm2-MdmX conf: 96*; FLuc counter: 55*

What do the screens show for `CCN(CC)S(=O)(=O)c1cccc(-c2nc3n(n2)Cc2ccccc2-3)c1`?
Beta apoptosis: 3; 697 NFkB inh: -55; Gli-Sufu block: -44; Jurkat NFkB inh: -48; Mdm2-MdmX inh: -13

What do the screens show for `COC(=O)c1c(-c2ccccc2)csc1NC(=O)c1c(-c2ccccc2)noc1C`?
Beta apoptosis: 5; 697 NFkB inh: inactive; Gli-Sufu block: 6; Jurkat NFkB inh: -44; Mdm2-MdmX inh: 97*; 697 NFkB conf: inactive; Mdm2-MdmX conf: 95*; FLuc counter: 53*

Results for Clc1ccc(-n2nnnc2-c2ccccc2)cc1 ?
Beta apoptosis: 2; 697 NFkB inh: 5; Gli-Sufu block: 8; Jurkat NFkB inh: -3; Mdm2-MdmX inh: 5

Results for O=C(CNc1cccc([N+](=O)[O-])c1)NC(=O)NC1CCCCC1 ?
Beta apoptosis: 3; 697 NFkB inh: -9; Gli-Sufu block: 1; Jurkat NFkB inh: -14; Mdm2-MdmX inh: 3

How did COc1cc2c(cc1OC)CN(C(=O)c1ccc(N3CCCC3)c([N+](=O)[O-])c1)CC2 do in these assays?
Beta apoptosis: 4; 697 NFkB inh: 10; Gli-Sufu block: 3; Jurkat NFkB inh: 3; Mdm2-MdmX inh: -15

Results for COCC1CCCN(Cc2cn(-c3ccccc3F)nc2-c2cc(C)sc2C)C1 (configuration not stated) ?
Beta apoptosis: 8; 697 NFkB inh: -5; Gli-Sufu block: -1; Jurkat NFkB inh: 9; Mdm2-MdmX inh: 0

Results for O=c1[nH]c(=O)n([C@H]2C[C@H](O)[C@@H](CO)O2)cc1C(F)(F)F ?
Beta apoptosis: 5; 697 NFkB inh: 48*; Gli-Sufu block: 42; Jurkat NFkB inh: 46; Mdm2-MdmX inh: 60*; 697 NFkB conf: 58*; Mdm2-MdmX conf: 52*; FLuc counter: 56*

Results for c1ccc2c(c1)CCN(c1nc3cc4c(cc3s1)OCCO4)C2 ?
Beta apoptosis: 14; 697 NFkB inh: -382; Gli-Sufu block: 18; Jurkat NFkB inh: -44; Mdm2-MdmX inh: 81*; 697 NFkB conf: -358; Mdm2-MdmX conf: 77*; FLuc counter: 93*
